Source: PubChem BioAssay
KCNQ2 enhance – potentiators of rat KCNQ2 potassium channel; CHO-K1 KCNQ2, FluxOR thallium flux fluorescence; stronger effect = higher value; AID 2239, 2010; hit rate 0.54% among 310,000; B-score at 10 µM;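 active means fluorescence ratio B-score at least 3 SD of library B-scores, with initial fluorescence B-score within 3 of them, cut at about 5.3 in these data; same plate scores as AID 2156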;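 further: B-score of peak minus minimum over baseline fluorescence ratio after K+ and Tl+ stimulus; positive B-score means potentiation of KCNQ2 with more thallium influx and brighter signal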
KCNQ2 inh – rat KCNQ2 potassium channel inhibitors, primary screen, cell-based, CHO-K1, FluxOR thallium flux, B-score | 20 min; stronger effect = lower value | B-score at 10 µM | hit rate 1.1% among 310,000 | AID 2156, 2009;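 active means fluorescence ratio B-score at most minus 3 library SDs, with starting brightness B-score within 2 library SDs, cut at about -5.5 in these data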
Kir21 conf inh – mouse Kir2.1 channel blockers, retest, confirmation, cell-based, FluxOR thallium flux, duplicate. shares compounds with KCNQ2 enhance. Kir2.1-expressing cells, FluxOR thallium flux fluorescence; stronger effect = lower value. Tl flux remaining, % of negative control (stronger effect = lower value), % at 10 µM. hit rate 41% among 2,300;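 active means Primary-screen hit whose thallium flux fell at least 3 control SD below untreated wells in both duplicates, with normal baseline fluorescence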;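 further: 0% = blank wells without stimulus and 100% = stimulated no-compound controls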
Target sequence (P35561 whole entry, looked up): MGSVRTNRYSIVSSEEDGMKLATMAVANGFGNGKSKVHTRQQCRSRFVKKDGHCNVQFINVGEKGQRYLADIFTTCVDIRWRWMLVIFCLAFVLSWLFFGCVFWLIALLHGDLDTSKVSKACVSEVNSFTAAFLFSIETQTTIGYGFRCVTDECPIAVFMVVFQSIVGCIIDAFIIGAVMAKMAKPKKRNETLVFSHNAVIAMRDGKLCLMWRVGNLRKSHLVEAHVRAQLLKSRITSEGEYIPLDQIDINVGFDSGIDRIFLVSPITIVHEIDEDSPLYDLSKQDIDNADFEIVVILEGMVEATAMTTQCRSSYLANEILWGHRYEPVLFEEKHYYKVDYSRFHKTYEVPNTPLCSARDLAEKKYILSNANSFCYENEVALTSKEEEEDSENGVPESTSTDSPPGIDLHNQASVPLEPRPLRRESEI
HEK293 Tl flux – parental HEK293 activity in Kir2.1 inhibitor counter-screen | FluxOR signal as % of negative control (100 = no effect), % at 10 µM | hit rate 19% among 2,300 | parental HEK293 cells, FluxOR thallium flux fluorescence; 0% = unstimulated blank wells | shares compounds with KCNQ2 enhance;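 active means dye signal at least 3 control SD above or below untreated wells in both duplicates, raw fluorescence within 3, either direction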;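 further: percent is based on the flux ratio of peak minus minimum fluorescence over baseline F0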
CHO-K1 Tl ctr – nonspecific thallium flux increase in parental CHO-K1, confirmation, counter-screen for KCNQ2 potentiator project, cell-based, FluxOR thallium flux, duplicate; shares compounds with KCNQ2 enhance; parental CHO-K1 cells, FluxOR thallium flux fluorescence; zero = vehicle mean+3SD, 100% = vehicle-minus-blank window; activity increase over 3SD of controls, % at 10 µM; hit rate 43% among 1,200;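 active means signal rise of at least 3 SD above the untreated control mean, in both duplicate wells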;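 further: counter screen of KCNQ2 potentiator hits so any rise reflects channel-independent effects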
KCNQ1 sel pot – human KCNQ1 channel potentiation off-target, confirmation, selectivity assay for KCNQ2 potentiator project, cell-based, CHO, FluxOR thallium flux; shares compounds with KCNQ2 enhance; activation over 3SD threshold, % at 10 µM; AID 2283, 2010; hit rate 28% among 1,200; CHO KCNQ1 stable, FluxOR thallium flux fluorescence; beyond 3SD, as % of vehicle-control signal;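 active means fluorescence ratio rise of at least 3 SD of vehicle wells above their mean, in both replicate wells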;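 further: 0% = vehicle mean plus 3 SD and 100% = vehicle minus unstimulated blank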
KCNQ2 pot conf – rat KCNQ2 channel potentiators, confirmation, cell-based, CHO, FluxOR thallium flux, duplicate; shares compounds with KCNQ2 enhance; CHO-KCNQ2 cells, FluxOR thallium flux fluorescence; potentiation, less the hit threshold, % at 10 µM; hit rate 68% among 1,200;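 active means fluorescence ratio rising 3 SD or more over the vehicle control mean in both replicates, plus primary screen hit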;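 further: peak minus minimum thallium fluorescence divided by baseline after K/Tl stimulus; 0% = vehicle mean plus 3 SD and 100% = vehicle minus unstimulated blank difference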
Kir2-1 sel – mouse Kir2.1 channel activation off-target, confirmation, selectivity assay for KCNQ2 potentiator project, cell-based, HEK293, FluxOR thallium flux. hit rate 2% among 1,200. activity over 3SD threshold, % at 10 µM. shares compounds with KCNQ2 enhance. HEK293 Kir2.1, FluxOR thallium flux fluorescence;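 active means fluorescence ratio rise of at least 3 SD above the vehicle-control mean, seen in both replicates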;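 further: 0% = vehicle mean plus 3 SD and 100% = vehicle minus no-stimulus blank window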
KCNQ2 W236L pot – potentiators of retigabine-insensitive KCNQ2 W236L, mechanism study for KCNQ2 potentiator project, cell-based, rat KCNQ2 W236L, CHO, automated patch clamp; shares compounds with KCNQ2 enhance; automated patch clamp current; current increase over 3SD of negative controls (%), stronger effect = higher value, % at 25 µM; hit rate 10% among 940; AID 2558, 2010;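 active means current increase at least 3 SD of the untreated controls above them in both duplicate recordings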
* hit, by the source's call; i = inactive; / = no result shown. An excerpt weighted towards active compounds, which were near 1.6% of everything screened.

SMILES | KCNQ2 enhance | KCNQ2 inh | Kir21 conf inh | HEK293 Tl flux | others
Cc1ccc(NC(=O)C2CCCC2)c(Br)c1 | 4.5 | i | / | /
CCC(C(=O)OCC(=O)Nc1cccc(OC)c1)c1ccccc1 (stereo not given) | / | i | / | /
O=C(COc1ncnc2ccc(Br)cc12)N1CCOCC1 | 0.98 | i | / | /
COCCOc1ccc(C(F)(F)F)cc1NC(=O)c1ccc(C)cc1 | / | i | / | /
CC1(O)c2ccccc2C(=O)N1Cc1ccccc1 (stereo not given) | 0.05 | i | / | /
Cc1ccc(C)c(S(=O)(=O)N2CCN(C(=O)CSc3ccccc3)CC2)c1 | 0.25 | i | / | /
Cc1c(Cl)cccc1NC(=O)Nc1cc(C(C)(C)C)on1 | / | i | / | /
CCCCC1=CC2=CC(=O)C(C)(OC(=O)c3ccc(Cl)nc3)C(=O)C2=CO1 (stereo not given) | / | i | / | /
COc1cccc(C(=O)NNC(=O)C(=O)Nc2ccc(C)c(Cl)c2)c1 | 4.9 | i | / | /
CC1(C)Cc2c(sc(NC(=O)C(=O)N3CCCCC3)c2C(=O)O)CO1 | / | i | / | /
CCOC(=O)c1c(-c2cccs2)csc1NC(=O)c1ccncc1 | 0.91 | i | / | /
COCCNC(=O)C(c1ccc(F)cc1)N(Cc1cccs1)C(=O)CCC(=O)Nc1ccccn1 (stereo not given) | / | i | / | /
O=C(NCCO)C(=O)c1c(-c2ccc(Cl)cc2)cc2ccccn12 | / | i | / | /
O=C(CCC(=O)N1CCOc2ccccc21)NCCCN1CCN(Cc2ccccc2)CC1 | / | i | / | /
Cc1nc(=S)n(-c2ccccc2)[nH]1 | / | i | / | /
c1ccc2[nH]c3cc4ncnc4cc3nc2c1 | / | i | / | /
CCSc1nc2ccccc2c(=O)n1C1CCOC(C)(C)C1 (stereo not given) | / | i | / | /
COc1ccccc1C(=O)NNC(=O)C(=O)NC(C)(C)C | 3.8 | i | / | /
CC1Sc2ccc(S(=O)(=O)CCC(=O)NC3CCCCC3C)cc2NC1=O (stereo not given) | 0.35 | i | / | /
O=C(Cc1ccc(Cl)cc1)Nc1ccccc1C(=O)N1CCCCC1 | / | i | / | /
CC(C)(C)OC(=O)N1CCC[C@H]1c1nnc(SCc2ccccc2Cl)o1 | / | i | i | 70%*
O=C(O)c1ccccc1NS(=O)(=O)c1cccc(C(F)(F)F)c1 | / | i | / | /
COc1ccc(-c2csc(NC(=S)NC(=O)c3ccco3)n2)cc1Br | 5.7* | i | i | i | CHO-K1 Tl ctr=30*;KCNQ1 sel pot=22*;KCNQ2 pot conf=-10;Kir2-1 sel=-31
Cc1[nH]c2ccccc2c1C(=O)C(C)OC(=O)c1ccccc1NCCO (stereo not given) | / | i | / | /
COc1ccc(Br)cc1-c1noc(-c2ccccc2)n1 | / | i | / | /
SMILES | KCNQ2 enhance | KCNQ2 inh | Kir21 conf inh | HEK293 Tl flux | others
O=C(O)/C=C/C(=O)c1ccc2c(c1)CCc1ccccc1-2 | 8.6* | i | / | / | CHO-K1 Tl ctr=30*;KCNQ1 sel pot=-7;KCNQ2 pot conf=35*;Kir2-1 sel=-73;KCNQ2 W236L pot=i
O=C(Nc1ccc(O)c(C(=O)O)c1)Oc1ccccc1 | / | i | / | /
CCOc1ccc(NC(=S)NC(=O)c2ccco2)cc1 | 7.8* | i | i | 163%* | CHO-K1 Tl ctr=-8;KCNQ1 sel pot=38*;KCNQ2 pot conf=23*;Kir2-1 sel=-19;KCNQ2 W236L pot=i
O=C(Cn1ncc2c3ccccc3n(Cc3cccc(Cl)c3)c2c1=O)NCC1CCCO1 (stereo not given) | 8.2* | i | i | i | CHO-K1 Tl ctr=69*;KCNQ1 sel pot=-27;KCNQ2 pot conf=2.4*;Kir2-1 sel=-16;KCNQ2 W236L pot=i
CCCCN(C(=O)CCn1c(=O)oc2ccccc21)c1ccccc1 | / | i | 49%* | i
Cc1ccc(C)c(OCCCNCc2ccccc2)c1 | / | i | 24%* | i
CCSc1nc(O)cc(=O)[nH]1 | / | i | / | /
CC(CN1CCCCC1)OC(=O)c1ccco1 (stereo not given) | / | i | / | /
Nc1nc2ccccc2n1CCOc1ccc(Br)cc1 | / | i | 20%* | 130%*
Cc1ccc(/C=C/C(=O)OCc2nc(N)nc(Nc3ccccc3C)n2)o1 | 6.9* | i | i | i | CHO-K1 Tl ctr=144*;KCNQ1 sel pot=-6;KCNQ2 pot conf=2.1*;Kir2-1 sel=-46;KCNQ2 W236L pot=i
CC(C)CN(C(=O)COC(=O)CSc1ccccc1)c1c(N)n(Cc2ccccc2)c(=O)[nH]c1=O | 2.1 | i | / | /
COc1cccc(-c2cc(C(F)(F)F)n3ncc(C(=O)N4CCc5ccccc5C4)c3n2)c1 | / | i | / | /
CCN=c1scc(-c2ccc(F)cc2)n1/N=C/c1ccccn1 | 0.94 | i | / | /
COc1ccc(/C(C)=C(\C#N)C(=O)OC(C)C)cc1OC | 0.61 | i | / | /
O=C(O)CCN1C(=O)c2ccc(Oc3ccc([N+](=O)[O-])cc3)cc2C1=O | / | i | / | /
CCc1nnc(NC(=O)c2nc(S(=O)(=O)Cc3ccccc3)ncc2Cl)s1 | 12* | i | i | i | CHO-K1 Tl ctr=97*;KCNQ1 sel pot=-19;KCNQ2 pot conf=87*;Kir2-1 sel=-44;KCNQ2 W236L pot=70%*
COC(=O)C1=CN(c2ccc(F)cc2)C=C(C(=O)OC)C1c1ccc([N+](=O)[O-])cc1 | / | i | / | /
Nc1nc(CSc2ccccn2)nc(Nc2ccccc2)n1 | 5.5* | i | i | i | CHO-K1 Tl ctr=-9;KCNQ1 sel pot=-20;KCNQ2 pot conf=-11;Kir2-1 sel=-39
Cc1occc1C(=O)Nc1ccc2ccccc2c1 | 13* | i | i | i | CHO-K1 Tl ctr=105*;KCNQ1 sel pot=-17;KCNQ2 pot conf=60*;Kir2-1 sel=-30;KCNQ2 W236L pot=i
Cn1c(=O)cc(SCC(=O)NCC2CCCO2)c2ccc(Cl)cc21 (stereo not given) | 6.2* | i | i | i | CHO-K1 Tl ctr=-15;KCNQ1 sel pot=92*;KCNQ2 pot conf=-9;Kir2-1 sel=-50
c1ccc(-c2ccccc2OCCOCCN2CCc3ccccc3C2)cc1 | / | i | 50%* | i
CCOC(=O)c1ccc(NC(=S)Nc2ccccc2N)cc1 | / | i | / | /
Cc1ccc(Nc2nc(NCCO)c3ccccc3n2)cc1C | / | i | 28%* | i
O=C(CCSCc1ccccc1F)N1CCN(c2ccccn2)CC1 | / | i | / | /
